About 14,000 (4.5%) of roughly 310,000 compounds showed an effect of 50% or more. Effects have a minus sign here. This excerpt belongs to a sample that is enriched for strong results.
target: human ether-à-go-go-related gene (hERG) potassium channel (human, UniProt Q12809); assay: primary screen, population patch clamp on CHO cells stably expressing hERG; higher = less effect of the substance
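Note: peak tail current of the secondary pulse compared with the same well before compound.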

human ether-à-go-go-related gene (hERG) potassium channel, sequence (Q12809 whole entry, looked up): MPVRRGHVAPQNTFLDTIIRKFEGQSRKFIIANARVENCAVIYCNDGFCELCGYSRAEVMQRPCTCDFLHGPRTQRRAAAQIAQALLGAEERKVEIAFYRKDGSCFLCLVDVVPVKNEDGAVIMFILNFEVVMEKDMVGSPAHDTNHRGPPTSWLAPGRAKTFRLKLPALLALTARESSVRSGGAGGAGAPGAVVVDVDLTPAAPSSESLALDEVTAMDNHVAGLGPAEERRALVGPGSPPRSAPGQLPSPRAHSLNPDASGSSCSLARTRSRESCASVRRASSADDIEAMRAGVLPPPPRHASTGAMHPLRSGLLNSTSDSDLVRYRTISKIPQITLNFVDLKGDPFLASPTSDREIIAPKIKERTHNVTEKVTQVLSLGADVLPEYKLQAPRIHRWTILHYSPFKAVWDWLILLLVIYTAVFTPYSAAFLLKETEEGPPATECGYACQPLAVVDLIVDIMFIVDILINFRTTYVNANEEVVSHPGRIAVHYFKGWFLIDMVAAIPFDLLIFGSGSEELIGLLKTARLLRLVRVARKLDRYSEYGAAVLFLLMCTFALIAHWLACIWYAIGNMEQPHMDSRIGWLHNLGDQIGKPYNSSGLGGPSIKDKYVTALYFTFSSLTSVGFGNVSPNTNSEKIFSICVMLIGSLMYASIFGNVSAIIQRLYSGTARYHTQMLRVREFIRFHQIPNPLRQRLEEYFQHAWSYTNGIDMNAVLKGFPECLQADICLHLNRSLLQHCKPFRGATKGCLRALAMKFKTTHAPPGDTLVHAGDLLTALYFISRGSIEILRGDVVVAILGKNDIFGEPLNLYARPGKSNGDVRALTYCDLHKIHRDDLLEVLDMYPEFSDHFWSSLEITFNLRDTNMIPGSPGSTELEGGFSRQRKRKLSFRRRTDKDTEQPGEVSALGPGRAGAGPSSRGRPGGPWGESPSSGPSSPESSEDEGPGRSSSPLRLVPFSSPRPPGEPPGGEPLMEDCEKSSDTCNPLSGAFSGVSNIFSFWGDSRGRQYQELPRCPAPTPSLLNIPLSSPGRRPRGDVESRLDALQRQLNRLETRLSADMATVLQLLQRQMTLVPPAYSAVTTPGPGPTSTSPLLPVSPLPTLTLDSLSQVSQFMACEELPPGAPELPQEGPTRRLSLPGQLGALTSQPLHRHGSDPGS

Compound	hERG current change (%, negative = inhibition) at 10uM [%]
COc1ccccc1NC(=O)C1=C(C)Nc2nnnn2C1c1cc(Br)ccc1OC (stereo not shown)	-0.22
Cc1nc2scc(C)n2c(=O)c1S(=O)(=O)NCCc1ccc(Cl)cc1	7.69
COC(=O)CCC(=O)OC1(C)C(=O)C2=CN(Cc3ccccc3)C(c3ccc(OC)cc3)=CC2=C(Br)C1=O (stereo not shown)	2.01
COc1ccc(C)cc1Nc1n[n+](C)c(-c2c3ccccc3cc3ccccc23)s1.[Cl-]	13.3
COC1c2ccccc2C(=O)N1Cc1ccc(F)cc1 (stereo not shown)	5.48
Cl.OC(COc1ccccc1)CN1CCC(Cc2ccccc2)CC1 (stereo not shown)	-79.3
Cc1c(NC(=O)c2ccc([N+](=O)[O-])o2)cccc1-c1nc2ncccc2o1	-11.8
O=C(CN1CCN(S(=O)(=O)c2ccccc2)CC1)Nc1ccc(Cl)cn1	-29.5
O=C(CCc1nnc(Cc2ccc(-c3ccccc3)cc2)o1)NCC1CC1	-4.72
CNC(=S)SCCOc1ccccc1	-4.52
COc1cccc(C(=O)Nc2nc3ccccc3s2)c1	4.88
CC1CCCC(NC(=O)CCC(=O)NCc2ccccc2)C1C (stereo not shown)	11.5
O=C(CNc1cccc(S(=O)(=O)N2CCOCC2)c1)Nc1cccc(Br)c1	-21.6
CC(=O)Nc1ccc(S(=O)(=O)NNC(=S)NCc2ccco2)cc1	12.1
O=C(COC(=O)c1ccc2c(c1)OCO2)Nc1ccccc1F	11.8
CCCCn1c(O)c(C=NC2CCCCC2N)c(=O)[nH]c1=O (stereo not shown)	5.96
Cc1ccc(OCC(=O)NNC(=O)c2cc(C)[nH]n2)cc1	24.6
CSc1ccc(/C=C(\NC(=O)c2ccc(C)cc2)C(=O)NN)cc1	-10.9
COc1ccc(C(=O)Nn2c(CC(C)C)nc3cc(Cl)ccc3c2=O)c(OC)c1	13.4
CSCC(C)N1CCC(CO)(CCc2ccccc2)CC1 (stereo not shown)	-29.4

Compound	hERG current change (%, negative = inhibition) at 10uM [%]
Clc1c(-c2nnc3n2CCC3)sc2ccccc12	10.4
CCn1c(CNC(=O)C2CCCCC2)cc2cc(C)ccc21	28
CN1CCN(C(=O)c2cnn(-c3ccccc3)c2NC(=O)c2cccs2)CC1	-29.2
COc1cccc(C(=O)NC23CC4CC(CC(C4)C2)C3)c1	2.17
COc1ccc(C(=O)Nc2ccccc2)cc1NC(=O)c1cccs1	-74
Cc1ccc(Cl)cc1N1CCN(CC(O)COCc2ccco2)CC1.O=C(O)C(=O)O (stereo not shown)	-73.1
O=C(O)CCC(=O)N1N=C(c2ccco2)CC1c1ccco1 (stereo not shown)	-78.1
CN(C)S(=O)(=O)c1ccc(C(=O)OCc2ccc([N+](=O)[O-])cc2)cc1	17.6
O=C(Nc1c2c(nc3ccccc13)CCCC2)c1ccccc1Br	4.09
COc1ccc(OCc2nc3c4c(ncn3n2)-c2ccccc2CC42CCCC2)cc1	6.66
O=C(CCC1CCN(C(=O)Cc2c(F)cccc2F)CC1)NC1CC1	11.9
CCN(C(=O)COc1ncnc2sccc12)c1ccccc1	63.8
CCn1c(/C=C/c2c[nH]c3ccccc23)nc2ccccc2c1=O	20.5
COc1cccc(CNS(=O)(=O)c2cc(-c3cc(C)no3)ccc2C(C)C)c1	-7.33
Cc1nn(C(C)C(=O)NC2CCC(C)CC2)c(=O)c2nn(-c3ccccc3)c(C)c12 (stereo not shown)	-28.3
O=C(CC1C(=O)NCCN1Cc1ccc(Cl)c(F)c1)NCC1CCOCC1 (stereo not shown)	9.07
COC(=O)c1ccc(N2CCN(C)CC2)c(NC(=O)COc2cccc(C)c2)c1	-18.9
COCCCNC(=O)c1cc2c(-c3cccc(OC)c3)nn(C)c2s1	-5.59
CCOCCCNCc1cc(Br)ccc1OCC.Cl	-55.5
CN1/C(=C/C(=O)c2nc(S(C)(=O)=O)ncc2Cl)C(C)(C)c2ccccc21	-29.9

Compound	hERG current change (%, negative = inhibition) at 10uM [%]
CCOc1ccc(C(=O)N2CCCC(c3nc(-c4ccc(C)o4)no3)C2)cc1 (stereo not shown)	-60.2
CCOc1ncccc1C(=O)Nc1cc(S(=O)(=O)N2CCCCC2)ccc1Cl	20.5
COCC1CCN(Cc2cn(Cc3ccccc3)nc2-c2cc3ccccc3o2)CC1	-76.6
CC[C@H](C)/C=C(C)/C=C/C1=CC2=CC(=O)[C@]3(C)OC(=O)[C@@H](C(C)=O)[C@@H]3C2=CO1	4.65
COc1ccc(S(N)(=O)=O)cc1C(=O)NCCCN1CCN(c2cccc(Cl)c2)CC1.CS(=O)(=O)O	-23.9
O=C(NCc1ccc(Cl)cc1)C1=Cc2cc(Cl)ccc2OC1	-10.2
Cc1ccc(CNc2cc(C(=O)O)ccc2C)s1	19.2
O=C(OCC(=O)N1CCCc2ccccc21)c1cccc(C(F)(F)F)c1	-6.7
CC(C)SCC(=O)Nc1ncc2c(n1)-c1ccccc1CC2	7.72
CC(=O)N1CCN(c2cc(N3CCc4ccccc4C3)c(F)cc2[N+](=O)[O-])CC1	-41.3
CC(=O)c1cccc(NC(=O)COC(=O)c2ccccn2)c1	5.33
O=C(CCCNC(=O)c1ccc(Cl)cc1)Nc1cccc(S(=O)(=O)N2CCCCC2)c1	-20.2
CCCC/C(C)=N\NC(=O)CNS(=O)(=O)c1ccc([N+](=O)[O-])cc1	-2.14
Cc1cc(Cl)ccc1OCC(O)CNCCc1ccc(S(N)(=O)=O)cc1 (stereo not shown)	-67.6
Cc1c(C#N)c(NC(=O)CCl)n(Cc2ccc(F)cc2)c1C	12.8
Cc1cccc(-n2ccnc2CN2CCN(C3CCCC3)C(CCO)C2)c1 (stereo not shown)	-59.1
Cc1cc(C)c(S(=O)(=O)c2ccccc2)c(N(C)C)n1	4.06
Cc1c(C(N)=O)sc2nc(-c3ccccc3)cn12	1.01

— paper PMC4336329 (PLoS ONE, 2015)
